Assay results: PubChem BioAssay AID588819 (The Scripps Research Institute Molecular Screening Center, 2011)
The whole screen tested about 360,000 compounds, of which about 320 (0.089%) were called active. Cut-off read from the data, not from the text of the source: active = activation above about 19% (passing the limit was not always enough); inactive = the rest. Shown is part of a subset that was picked to be rich in actives.

Biological target: Muscarinic acetylcholine receptor M1 (Homo sapiens) (UniProt P11229)
Assay: human M1 muscarinic receptor positive allosteric modulators, primary screen, CHO-K1 cells, Fluo-8 calcium fluorescence, 1536-well (AID 588819)
Conditions: CHO-K1 hM1, Fluo-8 calcium fluorescence, ACh EC20; at 3 µM; active compounds read high; 0% = ACh EC20, 100% = maximal ACh

Sequence of Muscarinic acetylcholine receptor M1 (Homo sapiens) (P11229 whole entry, looked up): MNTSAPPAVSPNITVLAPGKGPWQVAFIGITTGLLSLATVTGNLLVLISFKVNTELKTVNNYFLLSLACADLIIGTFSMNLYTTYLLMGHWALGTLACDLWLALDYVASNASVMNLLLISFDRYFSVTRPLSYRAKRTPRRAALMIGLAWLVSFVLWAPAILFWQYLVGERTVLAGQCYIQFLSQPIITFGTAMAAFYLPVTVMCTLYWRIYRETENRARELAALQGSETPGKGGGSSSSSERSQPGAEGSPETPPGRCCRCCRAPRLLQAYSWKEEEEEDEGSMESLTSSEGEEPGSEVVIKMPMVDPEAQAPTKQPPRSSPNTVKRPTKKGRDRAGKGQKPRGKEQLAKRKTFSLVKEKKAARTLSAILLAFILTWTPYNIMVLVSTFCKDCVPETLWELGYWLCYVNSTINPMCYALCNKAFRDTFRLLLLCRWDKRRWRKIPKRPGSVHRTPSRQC

activation, inactive:
Cc1cccc(Nc2ccccc2C(=O)NCc2ccco2)c1C -3.33%, CCc1cccc(C)c1NS(=O)(=O)c1c(C)nc2sccn2c1=O 4.98%, CCn1c(CN2C(=O)CSc3ccccc32)n[nH]c1=S -0.34%, O=C(Nc1ccc(S(=O)(=O)Nc2ncccn2)cc1)c1cncc(Br)c1 0.19%, O=C(c1ccco1)N1CCN(C(=O)C2CC(c3ccc(Cl)c(Cl)c3)=NO2)CC1 (stereo unspecified) 1.62%, Cc1cc(C)c(S(=O)(=O)c2ccc(F)cc2C)c(=O)[nH]1 2.45%, Cc1cccc2c1N(CCOc1ccccc1)C(=O)C2=O 8.27%, CCCn1c(=O)c2c(C(F)(F)F)cc(-c3cccs3)nc2n(CCC)c1=O 1.78%, CCC(C)NCCOCCOc1ccc(Br)cc1C (stereo unspecified) -26.7%, Cc1ccccc1CSCCNC(=O)c1ccc(Cl)c(S(=O)(=O)N2CCOCC2)c1 -5.71%, CC(=O)c1cccc(NC(=O)C2CCCN2S(=O)(=O)c2cccc3nsnc23)c1 (stereo unspecified) -0.71%, CCOCCOC(=O)C1=C(C)NC(=O)NC1c1ccc2c(c1)OCO2 (stereo unspecified) 6.2%, CCOc1ccc2ccccc2c1/C=N/NC(=O)c1c(C)cc(C)[nH]c1=O 7.97%, CC(=O)NC(Cc1ccc(F)c(F)c1)C(=O)NC1CCN(c2nnnn2-c2ccccc2)CC1 (stereo unspecified) 1.64%, CN(C)/C=C/c1c(C#N)c(=O)ncn1Cc1ccccc1 -0.11%, Cc1ccc(S(=O)(=O)NC(=O)N2CCCN(Cc3ccc(F)cc3)CC2)cc1 5.25%, O=C(Nc1ccc(F)cc1F)N1CCCN(CCOc2ccccc2)CC1 5.19%, COC(=O)c1ccc2nc(-c3ccc(OC)c(OC)c3)c(Cc3ccccc3)n2c1 2.75%, CCOc1ccc(-n2c(N)c(C(=O)NCC3CCCO3)sc2=S)cc1 (stereo unspecified) 1.21%, CCOc1ccc(N2CC(C(=O)N/N=C/c3sccc3C)CC2=O)cc1 (stereo unspecified) 1.58%, CC(=O)Nc1ccc(NC(=O)C(C)OC(=O)C2CC(=O)N(CCc3ccccc3)C2)cc1 (stereo unspecified) 4.72%, CCCCNCCS(=O)(=O)NCc1ccccc1 4.18%, CCOCc1nnc(NC(=O)CSc2ccc(C)cc2)s1 3.8%, CCCCN(C)c1ccc([N+](=O)[O-])cc1 -3.31%, COc1ccc(C)cc1NC(=O)CN(C)S(=O)(=O)c1ccc2c(c1)n(C)c(=O)c(=O)n2C 11.7%, OC(c1nc2ccc(F)cc2[nH]1)C(O)c1nc2ccc(F)cc2[nH]1 (stereo unspecified) 3.09%, Cc1ccc(S(=O)(=O)N(CCc2ccccc2)c2ccc3c(c2)C2CC3CCN2C(=O)OCc2ccccc2)cc1 (stereo unspecified) 10.4%, Cc1ccc(S(=O)(=O)N2CCC(C(=O)N[C@@H](C)C(=O)NCc3ccccc3)CC2)cc1 3.35%, O=C(NCc1ccccc1Cl)C1CCN(S(=O)(=O)N2CCOCC2)CC1 -0.4%, O=C(/C=C/c1ccccc1)Nc1nnc(SCC(=O)c2ccc3ccccc3c2)s1 1.55%, CN1/C(=C\C=C2\N=C(c3ccc(F)cc3)OC2=O)C(C)(C)c2ccccc21 -5.26%, Cc1ccc(N2C(=O)c3ccccc3C2(O)c2ncc[nH]2)cc1 (stereo unspecified) 8.87%, CCCn1nc(C(=O)OCc2nc(N)nc(Nc3ccccc3C)n2)c2ccccc2c1=O 11.4%, COc1ccccc1C(=O)Nc1nc2nc(-c3ccccc3)cc(=O)n2[nH]1 10.9%, Cc1ccc2nc(SCC(=O)N3CCN(c4ccccc4)CC3)nc(=O)n2c1 3.95%, CC(Oc1ccccc1F)C(=O)NN (stereo unspecified) 1.45%, CCOC(=O)c1cc2occc2n1CC(=O)N1CCN(C(=O)c2ccco2)CC1 0.31%, COc1ccc([N+](=O)[O-])cc1N(CC(O)Cn1nnc2ccccc21)S(=O)(=O)c1ccc(C)cc1 (stereo unspecified) 21.8%, COc1cc(NC(=S)N2CCCC(C)C2)c(OC)cc1Cl (stereo unspecified) 4.79%, O=C(O)CN1C(=O)CC(Cc2ccccc2)C1=O (stereo unspecified) 11.7%, CCn1c(O)c(N=NC2=NC(=O)CS2)c2cc(C)ccc21 -1.89%, Cc1nc(-c2ccc(F)cc2)c(CC(=O)Nc2cc(S(=O)(=O)N3CCCCC3)ccc2C)s1 14.8%, CCN(C(=O)COC(=O)/C=C/c1nc2ccccc2s1)C1CCS(=O)(=O)C1 (stereo unspecified) -0.52%, CC(C)N1CCC(N2CCN(Cc3cccnc3)CC2CCO)CC1 (stereo unspecified) 7.42%, COC(=O)CC(=O)N1CCN(c2ccc(Cl)c(Cl)c2)CC1 -9.1%, O=C(NNS(=O)(=O)c1c(F)cc(F)c(Cl)c1F)C12CC3CC(CC(C3)C1)C2 -10.7%, C/C(=N/NC(=O)c1ccncc1)c1ccc2c(c1)OCO2 6.79%, C=CCn1c2ccccc2c2nnc(SCc3[nH]c(=O)[nH]c3C(=O)CCCCC(=O)OCC)nc21 -3.32%, COc1ccccc1N(CCOc1ccccc1)S(=O)(=O)c1ccccc1 0.89%, Cc1cccc(N2CC(C)Cn3c2nc2c3c(=O)n(CC(=O)OCc3ccccc3)c(=O)n2C)c1 (stereo unspecified) 6.13%, O=C(Cc1ccccc1)NCC1OCCc2ccccc21 (stereo unspecified) -5.39%, CNC(=O)c1nnc(Cc2ccc(Cl)cc2)o1 5.02%, COCCNC(=O)NC(=O)COC(=O)C1(c2ccc(Cl)cc2)CC1 -0.78%, O=C1N[C@@H](Cc2ccccc2)C(=O)N2[C@H]1C[C@]1(Br)c3ccccc3N(S(=O)(=O)c3ccccc3)[C@H]21 7.1%, CC1CC(=O)Nc2ccccc2N1C(=O)COc1ccc2cc(Br)ccc2c1 (stereo unspecified) 12.5%, O=C(O)c1ccc(NN=CC2=C(N3CCOCC3)/C(=C/c3ccccc3)CC2)cc1 1.33%, Cc1ccc(N2CC(C(=O)Nc3cc(Cl)ccc3-n3cncn3)CC2=O)cc1 (stereo unspecified) 8.82%, CCOc1cc(C(=O)Nc2ccc(S(=O)(=O)Nc3cnc4ccccc4n3)cc2)cc(OCC)c1OCC 7.77%, CCCC(=O)N1CCC1(C)C(=O)NCc1ccc(SC)cc1 (stereo unspecified) 3.92%, Cc1nc2ccc(NC(=O)c3cccc(S(=O)(=O)N4CCOCC4)c3)cc2s1 3.59%, Cc1ccc(C(O)P(=O)(OC(C)C)c2ccc(N(C)C)cc2)cc1 (stereo unspecified) 9.51%, COc1ccc(Cl)cc1NC(=O)COc1ccc2c(c1)OCO2 7.62%, CCN(CC(=O)Nc1ccc(OC)cc1)C(=O)c1ccc(Cl)c(S(=O)(=O)N2CCCC2)c1 9.99%, CCCC(C)NC(=O)C1CCN(C(=O)C2CC(=O)N(c3ccc(C)cc3)C2)CC1 (stereo unspecified) 14.6%, Cc1ccc(NS(=O)(=O)c2c(C)[nH]c(=O)[nH]c2=O)cc1C 6.73%, O=C(Cn1cnc2ccccc2c1=O)NCC1COc2ccccc2O1 (stereo unspecified) 3.11%, COC(=O)c1ccc2ccccc2c1OC1OC(CO)C(O)C(O)C1NC(C)=O (stereo unspecified) 9.3%, COc1ccccc1OCC(=O)OCn1c(SC)nnc(C)c1=O 2.31%, Nc1nnnn1/N=C/c1cccs1 1.93%, CCCSC(=S)NC1CCS(=O)(=O)C1 (stereo unspecified) 0.86%, COc1ccc(NS(=O)(=O)c2ccc(NC(=O)c3ccc(N(C)S(C)(=O)=O)cc3)cc2)cc1 8.88%, CCC1(CC)C(=O)C2=C3C1[C@H](C(=O)OC)C=C(C(=O)OC)C[C@H]3[C@H]1C(=O)N(Cc3ccccc3)C(=O)[C@H]1[C@H]2C (stereo partly specified) -6.86%, O=C(N/C(=C\c1ccc(O)cc1)C(=O)N1CCCCC1)c1ccccc1 -7.21%, CCC(=O)N1CCCC1(C)C(=O)Nc1ccc2c(c1)CCN2C(C)=O (stereo unspecified) 8.84%, Cc1ccc(NC(=O)CSc2nn3c(=O)c(C)nnc3s2)cc1Cl 10.6%, O=c1[nH]c(CN2CCN(S(=O)(=O)c3ccc4c(c3)OCCO4)CC2)nc2sc3c(c12)CCCC3 12.9%, CCOC(=O)c1sc(/N=C/C2=C(O)CC(C)(C)CC2=O)c(C(=O)OCC)c1C 2.16%, CC(=O)c1ccc(S(=O)(=O)Nc2ccc(-c3ccc4nncn4n3)cc2)cc1 7.59%, CN=C1SC(C(=O)O)CC(=O)N1C (stereo unspecified) 7.37%, CC(C)(C)NC(=O)CN(C(=O)c1ccc(Cl)nc1)c1cccc2ccccc12 2.85%, Cc1ccc(N(Cc2ccc(C(=O)Nc3ccccc3C(=O)NCc3ccco3)cc2)S(C)(=O)=O)cc1C -6.42%

activation, active:
O=C(CSc1ccccc1)Nc1nnc(/C=C/c2ccccc2)s1 32.8%, COc1ccccc1NC(=O)C1CCCN1S(=O)(=O)c1ccc(Cl)cc1 (stereo unspecified) 28.2%, CN(CC(=O)Nc1cccc(F)c1)C(=O)CC1CCCC1 29.7%, CCCCNCc1ccc(SC)cc1 25.2%, CC(C)c1nc2ccc(C(=O)O)cc2[nH]1 31.2%, O=C(O)c1cccc(S(=O)(=O)Nc2ccc(O)cc2Sc2nc3ccccc3s2)c1 31.9%, COCCNC(=O)C1CCN(C(=O)C2CC(=O)N(c3ccc(C)cc3)C2)CC1 (stereo unspecified) 29.5%, O=C1Nc2ccc(Br)cc2/C1=N/N=C/C1=C(N2CCOCC2)C(=C\c2ccccc2)/CC1 19.2%, COc1ccc(C(=O)Nc2ccccc2C(=O)NCc2ccco2)cc1 30.1%, Cc1ccc(-c2cc(C(=O)N/N=C/C=C/c3ccco3)c3ccccc3n2)cc1C 21.5%
